Screening data deposited in PubChem by National Center for Advancing Translational Sciences (NCATS).
HT1080 IDH1KD tx: qHTS for induction of synthetic lethality in tumor cells producing 2HG: qHTS for the HT-1080-IDH1KD cell line; HT-1080 IDH1 knockdown viability, ATP luminescence, 48 h; Potency, µM (titrated, usually from 46.1 µM), hits mostly cytotoxic; 360,000 tested, 2% active; AID 686971, 2013
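After a 2 h attachment period, IDH1KD HT-1080 cells took pin-transferred compound for 48 h at 37 °C; ATP-based luminescence after 10 min room-temperature reagent incubation reported viability.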
SW480 rerep: A quantitative high throughput screen for small molecules that induce DNA re-replication in SW480 colon adenocarcinoma cells | SW480 DNA re-replication, Hoechst DNA content imaging, 48 h | Potency, µM (titrated, usually from 46.1 µM), most hits filed as activators | 340,000 tested, 1.8% active | AID 624297, 2012; further: nearly all actives have a fitted effect of over 55% in size
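Hoechst fluorescence of nuclei (405 nm excitation, 500-530 nm emission) measured by plate-scanning imager after 48 hr compound exposure at 37 C; re-replication scored as increased number of nuclei with elevated intensity.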
KB-3-1 cytotox: qHTS assay for MDR1-selective chemotherapeutics: Primary screen using the parental adenocarcinoma cell KB-3-1. AID 1347075, 2019. 400,000 tested, 1.4% active. Potency, µM (top dose mostly 46.1 µM), hits mostly cytotoxic. KB-3-1 viability, CellTiter-Glo ATP luminescence, 72 h; further: nearly all actives have a fitted effect of over 60% in size
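Screening of KB-3-1 cells (DMEM, 10% FBS, phenol-red free) ran from lowest to highest compound concentration; after 72 h at 37 °C viability was read luminescently and curves fitted.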
KB-V1 MDR tox: qHTS assay for MDR1-selective chemotherapeutics: Primary screen using the drug-selected MDR subline cells KB-V1; Potency, µM (top dose mostly 46.1 µM), most hits filed as cytotoxic; KB-V1 MDR cells viability, CellTiter-Glo, 72 h; AID 1347076, 2019; 400,000 tested, 3.4% active; further: nearly all actives have a fitted effect of over 60% in size
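Readout: CellTiter-Glo luminescence, 10 min after addition. Cells: KB-V1 MDR subline, 72 h at 37 degrees C with compound. Analysis: corrected, normalized data fitted to concentration-effect curves.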
MCF10A rerep: A quantitative high throughput screen for small molecules that induce DNA re-replication in MCF 10a normal breast cells | MCF 10A DNA re-replication, Hoechst nuclear intensity, 48 h | 350,000 tested, 2.9% active | Potency, µM (doses to about 46.1 µM), most hits filed as activators | AID 624296, 2012; further: nearly all actives have a fitted effect of over 50% in size
HT1080NT lethal: qHTS for induction of synthetic lethality in tumor cells producing 2HG: qHTS for the HT-1080-NT fibrosarcoma cell line; AID 686970, 2013; Potency, µM (doses to about 46.1 µM), most hits filed as cytotoxic; 360,000 tested, 1.6% active; HT-1080-NT fibrosarcoma viability, CellTiter-Glo ATP luminescence, 48 h;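 further: NT is the 2HG producing partner of a matched IDH1 knockdown line; nearly all actives have a fitted effect of over 55% in size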
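Toxicity toward the 2HG-producing NT line was scored as %Activity, normalised to DMSO and no-cell wells, from CellTiter-Glo luminescence after 48 hours' treatment.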
Of the large screens only hits and unclear results are named; the others gave an inactive call. In the library only some 8% were active in any assay of this set; here they are far more common. The call rests on the fitted dose curve; in most records, active means well fitted curve in the direction sought with a large enough effect; inconclusive means small, poorly fitted or top-dose-only effect, or another doubt; inactive means no such curve, though single readings can be large; an effect the other way counts as inactive or inconclusive.

COc1ccc(C2C=C(c3ccccc3)Nc3nc(NC(=O)/C=C/c4ccc(F)cc4)nn32)cc1 (centres undefined)	none (no result: HT1080 IDH1KD tx, SW480 rerep, MCF10A rerep, HT1080NT lethal)
COc1ccc(NC(=O)CSc2nc(C)cs2)c([N+](=O)[O-])c1	KB-V1 MDR tox 23µM
CCc1cccc(NCc2ccccc2-c2nnc(-c3ccccc3Cl)o2)c1	none (no result: HT1080 IDH1KD tx, SW480 rerep, MCF10A rerep, HT1080NT lethal)
O=C(NC(=S)N1CCN(c2ccc([N+](=O)[O-])cc2Cl)CC1)c1ccco1	KB-V1 MDR tox 21µM
Oc1ccccc1Nc1nc(NCc2ccccc2)c2ccccc2n1	HT1080 IDH1KD tx inconclusive, KB-3-1 cytotox 23.1µM, KB-V1 MDR tox 20.6µM, MCF10A rerep 16.4µM, HT1080NT lethal inconclusive
CCN1CC2=C(OC(N)=C(C#N)C2c2cccs2)/C(=C\c2cccs2)C1 (centres undefined)	HT1080 IDH1KD tx inconclusive, HT1080NT lethal 22µM
CCCCn1c(-c2ccc(C(C)(C)C)cc2)nc2cc3[nH]c(=O)c(C(C)C)nc3cc21	MCF10A rerep 18.4µM
CCCCc1ccc(NC(=O)Nc2cnccn2)cc1	HT1080 IDH1KD tx inconclusive, SW480 rerep inconclusive, KB-3-1 cytotox 12µM, KB-V1 MDR tox inconclusive, HT1080NT lethal inconclusive
C=CCN(CC=C)S(=O)(=O)c1ccc(NC(=S)NC(=O)Cc2ccc(OC)cc2)cc1	HT1080 IDH1KD tx inconclusive, KB-V1 MDR tox 21µM
CN(C)c1ncnc2c1nnn2C1OC(CO)C(O)C1O (centres undefined)	HT1080 IDH1KD tx 0.46µM, KB-V1 MDR tox 1.6µM, HT1080NT lethal 0.58µM (no result: SW480 rerep, MCF10A rerep)
Cc1ccccc1C1c2[nH]c3ccccc3c2C[C@H]2C(=O)N(c3ccccc3C(=O)NCCN3CCOCC3)C(=O)N12 (some centres undefined)	MCF10A rerep inconclusive
Cc1ccc(OCC(=O)N2N=C(C(F)(F)F)CC2(O)C(C)(C)C)cc1C (centres undefined)	SW480 rerep inconclusive, KB-V1 MDR tox 18µM, MCF10A rerep 8.2µM
CN(C)C(=O)CSc1nc2ccccc2n1CC(=O)N1CCN(c2ccccc2)CC1	SW480 rerep inconclusive
Cc1cc(=O)oc2cc(NC(=O)C(C)Oc3cccc(Cl)c3)ccc12 (centres undefined)	HT1080 IDH1KD tx inconclusive, MCF10A rerep inconclusive, HT1080NT lethal 26µM
C=CCOC(=O)/C(=C/c1cccc2ccccc12)NC(=O)c1ccccc1	KB-V1 MDR tox 8.2µM
CN1CCc2c(OCc3ccc(F)cc3)cccc2C1=O	KB-V1 MDR tox inconclusive
Cc1ccc(C(C)n2cc(C(=O)NCc3cccnc3)nn2)cc1 (centres undefined)	KB-V1 MDR tox 15µM
Cc1ccc(Nc2c(-c3ccncc3)nc3ccc(C)cn23)cc1	none (no result: HT1080 IDH1KD tx, SW480 rerep, MCF10A rerep, HT1080NT lethal)
COc1cc(OC)c(OC)cc1/C=C/C(=O)c1ccc(NS(=O)(=O)c2ccc(C)cc2)cc1	SW480 rerep inconclusive, KB-V1 MDR tox 15µM, MCF10A rerep 5.8µM
CCc1ccc(NC(=O)CSc2nc3ccccc3c(=O)n2CCCC(=O)NCCCN2CCOCC2)cc1	HT1080 IDH1KD tx 18µM, SW480 rerep inconclusive, MCF10A rerep inconclusive, HT1080NT lethal inconclusive
Cc1sc(NC(=O)c2ccco2)c(CN2CCC(C)CC2)c1C	KB-3-1 cytotox inconclusive, MCF10A rerep inconclusive
Cc1[nH]c2ccccc2c1/C=N/NC(=O)c1cccs1	KB-V1 MDR tox inconclusive
CS(=O)(=O)N1CCN(c2ccccc2NC(=O)c2cccc3ccccc23)CC1	none
O=c1[nH]/c(=C/c2ccc3c(c2)OCO3)c(=O)[nH]/c1=C/c1ccc2c(c1)OCO2	none (no result: HT1080 IDH1KD tx, SW480 rerep, MCF10A rerep, HT1080NT lethal)
CC(C)CN(CCCNC(=O)c1cn(C)c2ccc(S(=O)(=O)N(C)C3CCCCC3)cc2c1=O)CC(C)C	none (no result: HT1080 IDH1KD tx, SW480 rerep, MCF10A rerep, HT1080NT lethal)
